Measurements reported in PubChem BioAssay AID1159580 (chemical genetic matrix, 2015).
The whole screen tested about 5,500 compounds, of which about 2,000 (36%) were called active. Roughly 18% stayed inconclusive and do not appear here. No stated cut-off is given here; in the data, active means normalized growth mostly below about 0.91 (no sharp cut-off); inconclusive means no clear call, values can overlap the other calls; inactive means mostly above about 0.92. The list shows a part of the results.

Assay: chemical genetic growth profiling, strain panel (AID 1159580);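 further: tested at 20 µM; growth read once vehicle control cultures reached saturation at 30 °C; 1 = growth at the plate median or of vehicle wells; lower values mean less growth of the strain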
Details: growth OD
[1] = S. cerevisiae deletion strains, locus YAL013W, strain DEP1, active compounds read low
[2] = S. cerevisiae deletion strains, locus YBR229C, strain ROT2, active compounds read low
[3] = S. cerevisiae deletion strains, locus YDL101C, strain DUN1, active compounds read low
[4] = S. cerevisiae deletion strains, locus YDR150W, strain NUM1, active compounds read low
[5] = S. cerevisiae deletion strains, locus YEL061C, strain CIN8, active compounds read low
[6] = S. cerevisiae deletion strains, locus YGR078C, strain PAC10, active compounds read low
[7] = S. cerevisiae deletion strains, locus YHR030C, strain SLT2, active compounds read low
[8] = S. cerevisiae deletion strains, locus YHR087W, strain rtc3, active compounds read low
[9] = S. cerevisiae deletion strains, locus YJR043C, strain POL32, active compounds read low
[10] = S. cerevisiae deletion strains, locus YJR075W, strain HOC1, active compounds read low
[11] = S. cerevisiae deletion strains, locus YKL190W, strain CNB1, active compounds read low
[12] = S. cerevisiae deletion strains, locus YLR039C, strain RIC1, active compounds read low
[13] = S. cerevisiae deletion strains, locus YLR058C, strain SHM2 (second series), active compounds read low
[14] = S. cerevisiae deletion strains, locus YLR085C, strain ARP6, active compounds read low
[15] = S. cerevisiae deletion strains, locus YLR262C, strain YPT6, active compounds read low
[16] = S. cerevisiae deletion strains, locus YML094W, strain GIM5, active compounds read low
[17] = S. cerevisiae deletion strains, locus YMR219W, strain ESC1, active compounds read low
[18] = S. cerevisiae deletion strains, locus YMR263W, strain SAP30, active compounds read low
[19] = S. cerevisiae deletion strains, locus YNL128W, strain TEP1, active compounds read low
[20] = S. cerevisiae deletion strains, locus YNL153C, strain GIM3, active compounds read low
[21] = S. cerevisiae deletion strains, locus YNL298W, strain CLA4 (second series), active compounds read low
[22] = S. cerevisiae deletion strains, locus YNL322C, strain KRE1, active compounds read low
[23] = S. cerevisiae deletion strains, locus YNR030W, strain Alg12, active compounds read low
[24] = S. cerevisiae deletion strains, locus YPL055C, strain LGE1, active compounds read low
[25] = S. cerevisiae deletion strains, locus YPL241C, strain CIN2, active compounds read low
[26] = S. cerevisiae deletion strains, locus YPR135W, strain CTF4, active compounds read low

Measured: normalized growth

CCC(C(=O)Nc1ccc(C(F)(F)F)cc1)c1ccccc1 (configuration not stated)
inactive: [1] 0.989 | [2] 0.984 | S. cerevisiae deletion strains, locus YCL061C, strain MRC1, active compounds read low 0.958 | [3] 0.956 | S. cerevisiae deletion strains, locus YDL134C, strain PPH21, active compounds read low 0.977 | [4] 0.952 | [5] 1.03 | [6] 0.958 | [7] 0.986 | [8] 0.998 | [9] 0.972 | [10] 0.96 | [11] 0.982 | [12] 0.923 | [13] 0.982 | [14] 0.925 | [15] 0.987 | [16] 0.981 | [17] 0.994 | [18] 0.99 | [19] 0.982 | [20] 0.968 | [21] 0.945 | [22] 0.99 | [23] 0.976 | [24] 1.01 | [25] 0.932 | [26] 0.906

O=C(NC(=S)NCc1ccncc1)c1ccccc1
inactive: [1] 1.02 | [2] 1.01 | [3] 1.01 | [4] 0.983 | [5] 1 | [6] 1.01 | [7] 1.05 | [8] 1 | S. cerevisiae deletion strains, locus YJL187C, strain SWE1, active compounds read low 0.973 | [9] 0.997 | [10] 1.03 | [11] 1.01 | [12] 0.928 | [13] 1 | [14] 0.969 | [15] 0.978 | [16] 1.01 | [17] 1 | [18] 1 | [19] 1.01 | [20] 1 | [21] 1.04 | [22] 1 | [23] 1.02 | [24] 1 | [25] 1.02 | [26] 0.929 | S. cerevisiae strains, strain wild type, active compounds read low 1.01

CC(C)c1ccc(NC(=S)NC(=O)c2ccccc2)cc1
active: [7] 0.797
inactive: S. cerevisiae deletion strains, locus YAR019C, strain CDC15, active compounds read low 0.964 | S. cerevisiae deletion strains, locus YBL105C, strain PKC1, active compounds read low 0.952 | S. cerevisiae deletion strains, locus YBR135W, strain CKS1, active compounds read low 0.957 | S. cerevisiae deletion strains, locus YBR136W, strain MEC1, active compounds read low 0.963 | S. cerevisiae deletion strains, locus YBR160W, strain CDC28, active compounds read low 0.961 | S. cerevisiae deletion strains, locus YDL017W, strain CDC7, active compounds read low 0.96 | S. cerevisiae deletion strains, locus YDL028C, strain MPS1, active compounds read low 0.953 | [3] 0.96 | S. cerevisiae deletion strains, locus YDL108W, strain KIN28, active compounds read low 0.971 | S. cerevisiae deletion strains, locus YDL132W, strain cdc53, active compounds read low 0.953 | S. cerevisiae deletion strains, locus YDL214C, strain PRR2, active compounds read low 0.939 | S. cerevisiae deletion strains, locus YDR052C, strain DBF4, active compounds read low 0.962 | S. cerevisiae deletion strains, locus YDR054C, strain cdc34, active compounds read low 0.94 | S. cerevisiae deletion strains, locus YDR226W, strain ADK1, active compounds read low 0.955 | S. cerevisiae deletion strains, locus YDR477W, strain SNF1, active compounds read low 0.923 | S. cerevisiae deletion strains, locus YER123W, strain YCK3, active compounds read low 0.959 | S. cerevisiae deletion strains, locus YER133W, strain GLC7, active compounds read low 0.938 | S. cerevisiae deletion strains, locus YFL009W, strain cdc4, active compounds read low 0.952 | S. cerevisiae deletion strains, locus YFL029C, strain CAK1, active compounds read low 0.953 | S. cerevisiae deletion strains, locus YFR003C, strain YPI1, active compounds read low 0.961 | S. cerevisiae deletion strains, locus YFR019W, strain FAB1, active compounds read low 0.999 | S. cerevisiae deletion strains, locus YFR028C, strain CDC14, active compounds read low 0.958 | S. cerevisiae deletion strains, locus YGR040W, strain KSS1, active compounds read low 0.918 | S. cerevisiae deletion strains, locus YGR052W, strain FMP48, active compounds read low 1.03 | S. cerevisiae deletion strains, locus YGR092W, strain DBF2, active compounds read low 0.851 | S. cerevisiae deletion strains, locus YHR079C, strain IRE1, active compounds read low 0.882 | S. cerevisiae deletion strains, locus YHR082C, strain KSP1, active compounds read low 0.974 | S. cerevisiae deletion strains, locus YHR205W, strain SCH9, active compounds read low 0.904 | S. cerevisiae deletion strains, locus YIL147C, strain SLN1, active compounds read low 0.963 | S. cerevisiae deletion strains, locus YJL095W, strain BCK1, active compounds read low 0.883 | S. cerevisiae deletion strains, locus YJL128C, strain PBS2, active compounds read low 0.94 | S. cerevisiae deletion strains, locus YJL157C, strain FAR1, active compounds read low 0.923 | S. cerevisiae deletion strains, locus YJR016C, strain ILV3, active compounds read low 0.958 | S. cerevisiae deletion strains, locus YJR066W, strain TOR1 (second series), active compounds read low 0.906 | S. cerevisiae deletion strains, locus YJR066W, strain TOR1, active compounds read low 0.891 | S. cerevisiae deletion strains, locus YKL048C, strain ELM1, active compounds read low 0.968 | S. cerevisiae deletion strains, locus YKL067W, strain YNK1, active compounds read low 0.953 | S. cerevisiae deletion strains, locus YKL101W, strain HSL1, active compounds read low 0.957 | S. cerevisiae deletion strains, locus YKL193C, strain SDS22, active compounds read low 0.954 | S. cerevisiae deletion strains, locus YKL203C, strain TOR2, active compounds read low 0.96 | S. cerevisiae deletion strains, locus YLR113W, strain HOG1, active compounds read low 0.919 | S. cerevisiae deletion strains, locus YLR133W, strain CKI1, active compounds read low 0.941 | S. cerevisiae deletion strains, locus YLR403W, strain SFP1, active compounds read low 0.879 | S. cerevisiae deletion strains, locus YML070W, strain DAK1, active compounds read low 0.97 | S. cerevisiae deletion strains, locus YMR001C, strain CDC5, active compounds read low 0.951 | S. cerevisiae deletion strains, locus YMR205C, strain PFK2 (second series), active compounds read low 0.956 | S. cerevisiae deletion strains, locus YMR277W, strain FCP1, active compounds read low 0.962 | S. cerevisiae deletion strains, locus YNL006W, strain LST8, active compounds read low 0.966 | S. cerevisiae deletion strains, locus YNL020C, strain ARK1, active compounds read low 0.926 | S. cerevisiae deletion strains, locus YNL161W, strain CBK1, active compounds read low 0.959 | S. cerevisiae deletion strains, locus YNL183C, strain NPR1, active compounds read low 0.957 | S. cerevisiae deletion strains, locus YNL207W, strain RIO2, active compounds read low 0.953 | S. cerevisiae deletion strains, locus YNL222W, strain SSU72, active compounds read low 0.959 | S. cerevisiae deletion strains, locus YNL307C, strain MCK1 (second series), active compounds read low 0.91 | S. cerevisiae deletion strains, locus YOL078W, strain AVO1, active compounds read low 0.956 | S. cerevisiae deletion strains, locus YOL136C, strain PFK27, active compounds read low 0.959 | S. cerevisiae deletion strains, locus YOR061W, strain CKA2, active compounds read low 0.904 | S. cerevisiae deletion strains, locus YOR119C, strain RIO1, active compounds read low 0.921 | S. cerevisiae deletion strains, locus YOR231W, strain MKK1, active compounds read low 0.911 | S. cerevisiae deletion strains, locus YOR329C, strain SCD5, active compounds read low 0.956 | S. cerevisiae deletion strains, locus YPL031C, strain PHO85, active compounds read low 0.898 | S. cerevisiae deletion strains, locus YPL153C, strain RAD53, active compounds read low 0.921 | S. cerevisiae deletion strains, locus YPL204W, strain HRR25, active compounds read low 0.933 | S. cerevisiae deletion strains, locus YPL209C, strain IPL1, active compounds read low 0.954 | S. cerevisiae deletion strains, locus YPL256C, strain CLN2, active compounds read low 0.92 | S. cerevisiae deletion strains, locus YPR025C, strain CCL1, active compounds read low 0.955 | S. cerevisiae deletion strains, locus YPR106W, strain ISR1, active compounds read low 0.958 | S. cerevisiae deletion strains, locus YPR111W, strain DBF20, active compounds read low 0.964 | S. cerevisiae deletion strains, strain NNK1, active compounds read low 0.967 | S. cerevisiae deletion strains, strain TSCII, active compounds read low 0.947
